AmpC no deterg – AmpC beta-lactamase inhibition without detergent | P00811 | hit rate 0.52% among 330,000 | Potency, µM (series often up to 57.1 µM), for the others: at the top dose activity change, negative = inhibition, hits mostly inhibitors | AmpC nitrocefin hydrolysis, absorbance 480 nm, 0.0001% Triton;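 note: potency is the fitted concentration of half-maximal effect; plate controls were no compound for no effect and no enzyme for full effect; nearly all actives have a fitted effect of over 20% in size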
Target sequence (P00811 whole entry, looked up): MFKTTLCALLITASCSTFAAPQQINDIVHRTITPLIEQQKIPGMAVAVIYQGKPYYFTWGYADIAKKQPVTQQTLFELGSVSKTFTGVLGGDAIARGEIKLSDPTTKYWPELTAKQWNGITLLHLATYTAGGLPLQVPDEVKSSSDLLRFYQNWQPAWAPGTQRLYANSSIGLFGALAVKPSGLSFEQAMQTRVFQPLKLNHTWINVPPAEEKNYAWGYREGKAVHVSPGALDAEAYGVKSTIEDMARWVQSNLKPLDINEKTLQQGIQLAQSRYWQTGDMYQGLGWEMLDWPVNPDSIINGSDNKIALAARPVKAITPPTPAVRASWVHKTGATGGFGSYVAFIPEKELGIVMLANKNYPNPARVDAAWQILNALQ
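20 mM phosphate pH 7.0 + 0.01% (detergent screen) or 0.0001% Triton X-100; 5.3 nM AmpC reagent; cpd preinc 15 min RT; nitrocefin (800 uM stock) to start; A480 q20 s × 4 min; Activity was normalised to no-enzyme and no-compound control wells.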
Shiga inhibitor – inhibitors of Shiga toxin in Vero cells; inhibition, % at 38.7 µM; Vero cells, Shiga toxin protein synthesis inhibition reporter; hit rate 9.2% among 290,000; in the data active = inhibition mostly above about 28%, no sharp cut-off; inactive = mostly below about 43%; note: 0% is about no effect
Cycloheximide cs – counter-screen hit for Shiga toxin inhibitors, cycloheximide; cell reporter, cycloheximide protein synthesis inhibition counterscreen; max response, %; hit rate 12% among 300,000; in the data active = max response mostly above about 13%, no sharp cut-off; inactive = mostly below about 14%; note: read at 38.3 µM for the half of the compounds with a filed dose; 0% is about no effect
AmpC inh detg – inhibitors of E. coli AmpC beta-lactamase with detergent; P00811; AmpC hydrolysis of nitrocefin, absorbance 480 nm, 0.01% Triton; Potency, µM (top dose mostly 114 µM), for the others: at the top dose activity change, negative = inhibition, usual class: inhibitors; hit rate 0.041% among 370,000; AID 485294;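 note: potency is the fitted concentration of half-maximal effect; 0% = no-compound wells and -100% = no-enzyme wells; nearly all actives have a fitted effect of over 25% in size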
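20 mM phosphate pH 7.0 + 0.01% (detergent screen) or 0.0001% Triton X-100; 5.3 nM AmpC reagent; cpd preinc 15 min RT; nitrocefin (800 uM stock) to start; A480 q20 s × 4 min; Activity was normalised to no-enzyme and no-compound control wells.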
SARS PLP yeast – inhibitors of SARS-CoV papain-like protease in yeast. hit rate 0.19% among 330,000. Potency, µM (series often up to 32.9 µM), for the others: at the highest dose activity, positive = growth rescue, usual class: activators. S. cerevisiae expressing SARS-CoV PLpro, growth rescue; calls by dose curve; note: potency is the fitted concentration of half-maximal effect; 0% is about no effect; nearly all actives have a fitted effect of over 55% in size
AMA1-RON2 inh – AMA1-RON2 (P. falciparum) interaction inhibition; AlphaScreen AMA1-biotinylated RON2 peptide binding; Potency, µM (series often up to 58.2 µM), for inactives: at the top dose activity change, negative = inhibition, hits mostly inhibitors; hit rate 0.2% among 360,000;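 note: potency is the fitted concentration of half-maximal effect; 0% = vehicle wells and -100% = peptide control; nearly all actives have a fitted effect of over 45% in size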
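AMA1 (3D7) with his tag at 25 nM final met compounds first, then biotinylated RON2 peptide at 25 nM; detection used donor plus acceptor beads, 10 µg/mL apiece, read by AlphaScreen after 30 min at room temperature.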
Numbers without * were called inactive. Shown is part of a subset that was picked to be rich in hits. Unless noted, calls come from the whole dose curve; as a rule, active = well fitted curve in the direction sought with a large enough effect; inconclusive = small, poorly fitted or top-dose-only effect, or another doubt; inactive = no such curve, though single readings can be large; an effect the other way counts as inactive or inconclusive.

What do the screens show for `Cc1ccccc1C(=O)c1cccn1CC(=O)NCCC1=CCCCC1`?
AmpC no deterg: 16%; Shiga inhibitor: 40; Cycloheximide cs: 25*; AmpC inh detg: -9%; SARS PLP yeast: -3%; AMA1-RON2 inh: -10%

How did Cn1cc(C(=O)c2cccc(Cl)c2)cc1/C=N\O do in these assays?
AmpC no deterg: -23%; Shiga inhibitor: 39; Cycloheximide cs: 33*; AmpC inh detg: 6%; SARS PLP yeast: 0%; AMA1-RON2 inh: -16%

How did CS(=O)(=O)N(Cc1ccc(Cl)cc1)c1ccc(C(=O)N2CCN(c3ccccc3)CC2)cc1 do in these assays?
AmpC no deterg: 152%; Shiga inhibitor: -5; Cycloheximide cs: -1; AmpC inh detg: 3%; SARS PLP yeast: -14%; AMA1-RON2 inh: -16%

How did O=C(O)Cn1cc(/C=c2/sc3nc4ccccc4n3c2=O)c2ccccc21 do in these assays?
AmpC no deterg: -24%; Shiga inhibitor: 115*; Cycloheximide cs: 37*; AmpC inh detg: 3%; SARS PLP yeast: -3%; AMA1-RON2 inh: 7%

What do the screens show for `CC(=O)Nc1ccc(NC(=O)C(C)OC(=O)/C=C/c2cccs2)cc1` (centres undefined)?
AmpC no deterg: -13%; Shiga inhibitor: -5; Cycloheximide cs: 5; AmpC inh detg: -9%; SARS PLP yeast: 0%; AMA1-RON2 inh: 6%

What do the screens show for `O=C(CSc1nnc2scc(-c3ccc(Cl)cc3)n12)NCc1ccco1`?
AmpC no deterg: -27%; Shiga inhibitor: -7; Cycloheximide cs: -1; AmpC inh detg: -11%; SARS PLP yeast: 3%; AMA1-RON2 inh: -4%

What do the screens show for `CCOC(=O)C1CCN(C(=O)c2ccc(N(C)S(=O)(=O)c3ccc(OC)cc3)cc2)CC1`?
AmpC no deterg: 119%; Shiga inhibitor: 3; Cycloheximide cs: -4; AmpC inh detg: 3%; SARS PLP yeast: -1%; AMA1-RON2 inh: -6%

How did O=C(COc1ncnc2ccccc12)c1ccc(Cl)cc1 do in these assays?
AmpC no deterg: -27%; Shiga inhibitor: 79*; Cycloheximide cs: 26*; AmpC inh detg: -1%; SARS PLP yeast: 1%; AMA1-RON2 inh: -19%

How did CCOC(=O)c1c(NC(=O)c2ccn(CC)n2)sc2c1CCCC2 do in these assays?
AmpC no deterg: 3%; Shiga inhibitor: 3; Cycloheximide cs: -1; AmpC inh detg: 6%; SARS PLP yeast: 1%; AMA1-RON2 inh: 10%

What do the screens show for `O=C(NCCc1ccccc1)c1cc(-c2ccc(Cl)cc2)on1`?
AmpC inh detg: 23%

What do the screens show for `CSc1ccccc1NC(=S)NCc1ccc(Cl)cc1`?
AmpC no deterg: -24%; Shiga inhibitor: 151*; Cycloheximide cs: 37*; AmpC inh detg: inconclusive; SARS PLP yeast: 15%; AMA1-RON2 inh: 82%

What do the screens show for `Cc1ccc(N2CN(Cc3cccnc3)CNC2=S)c(C)c1`?
AmpC no deterg: -9%; Shiga inhibitor: -5; Cycloheximide cs: -2; AmpC inh detg: -3%; SARS PLP yeast: -14%; AMA1-RON2 inh: 4%

How did CCOC(=O)c1ccccc1NC(=O)CCOc1ccccc1 do in these assays?
AmpC inh detg: 16%

How did N#Cc1ccccc1Cn1cc(C(=O)c2ccco2)c2ccccc21 do in these assays?
AmpC no deterg: 5%; Shiga inhibitor: 23*; Cycloheximide cs: 47*; AmpC inh detg: 0%; SARS PLP yeast: -10%; AMA1-RON2 inh: -6%

What do the screens show for `Cc1nc(Cl)c(C(=O)NCc2ccccc2)c(C)c1[N+](=O)[O-]`?
AmpC no deterg: -11%; Shiga inhibitor: -6; Cycloheximide cs: -2; AmpC inh detg: -17%; SARS PLP yeast: -2%; AMA1-RON2 inh: 4%

Results for Cc1ccc(NC(=O)C(C)Sc2nnc(C)n2C)cc1 (centres undefined) ?
AmpC no deterg: 321%; Cycloheximide cs: -2; AmpC inh detg: -17%; SARS PLP yeast: -11%; AMA1-RON2 inh: -1%

Results for S=C(NCCc1ccccc1)Nc1cnc2ccccc2c1 ?
AmpC no deterg: -27%; Shiga inhibitor: 61*; Cycloheximide cs: 31*; AmpC inh detg: -14%; SARS PLP yeast: -1%; AMA1-RON2 inh: 15%

What do the screens show for `C=CCC(C#Cc1ccccc1)N(C)C` (centres undefined)?
AmpC no deterg: 2%; Shiga inhibitor: -11; Cycloheximide cs: -2; AmpC inh detg: inconclusive; SARS PLP yeast: -4%; AMA1-RON2 inh: 3%

What do the screens show for `Cc1[nH]c(N=Nc2ccccc2)nc1N=Nc1ccccc1`?
AmpC no deterg: -48%; Shiga inhibitor: 71*; Cycloheximide cs: 14; AmpC inh detg: -11%; SARS PLP yeast: -7%; AMA1-RON2 inh: -35%

Results for Cc1ccc(NC(=O)CSc2nnc(-c3cccs3)o2)cc1S(=O)(=O)N(C)C ?
AmpC no deterg: -22%; Shiga inhibitor: 117*; Cycloheximide cs: 27*; AmpC inh detg: -2%; SARS PLP yeast: 1%

How did CC(CCCC(C)(C)O)NCCO (centres undefined) do in these assays?
AmpC no deterg: -16%; Shiga inhibitor: -11; Cycloheximide cs: -2; AmpC inh detg: -4%; SARS PLP yeast: 3%; AMA1-RON2 inh: 4%

How did S=C1NC(c2ccccc2)=NCN1c1ccc(Cl)cc1 do in these assays?
AmpC no deterg: -22%; Shiga inhibitor: 81; Cycloheximide cs: 27*; AmpC inh detg: inconclusive; SARS PLP yeast: 22%; AMA1-RON2 inh: -2%

How did C/C(=N\NC(=O)c1ccccc1)c1cccc(Br)c1 do in these assays?
AmpC no deterg: -30%; Shiga inhibitor: 124*; Cycloheximide cs: 48*; AmpC inh detg: 0%; SARS PLP yeast: -1%; AMA1-RON2 inh: 102%

How did O=c1/c(=C\c2cccn2-c2ccccc2)sc2nc3ccccc3n12 do in these assays?
AmpC no deterg: -14%; Shiga inhibitor: 28*; Cycloheximide cs: 21; AmpC inh detg: -11%; SARS PLP yeast: 7%; AMA1-RON2 inh: -11%

How did COc1cccc(C(C)(O)c2nc(-c3ccc4c(c3)OCO4)cs2)c1 (centres undefined) do in these assays?
AMA1-RON2 inh: -25%

How did CC(=O)c1ccc(OCc2cc(C(=O)NC3CCCCC3)no2)cc1 do in these assays?
AmpC no deterg: -4%; Shiga inhibitor: 76*; Cycloheximide cs: 31*; AmpC inh detg: 0%; SARS PLP yeast: 3%; AMA1-RON2 inh: 0%

How did CC1CC(=O)c2cnc(Nc3cccc(C(F)(F)F)c3)nc2C1 (centres undefined) do in these assays?
AmpC no deterg: -14%; Shiga inhibitor: 64; Cycloheximide cs: 18; AmpC inh detg: 8%; SARS PLP yeast: 3%; AMA1-RON2 inh: 6%

From PubChem BioAssay
